Test systems include DU-145 prostate; K-562 leukemia; MALME-3M melanoma; MDA-MB-231 breast; RXF 393 renal; SF-268 CNS; SF-295 CNS; SF-539 CNS; UACC-257 melanoma.
What all share (assay): NCI-60 one-dose screen, 48 h (100 = growth as untreated, 0 = no growth, -100 = all killed)
Common to all, as to conditions: 10 µM unless noted

Compounds without any hit were thinned out: in the full panel of roughly 83,000, 20% have a hit.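 Note: values are percent growth. 100 is the growth of untreated cells, values between 100 and 0 indicate rising inhibition; between -100 and 0 indicates cell death.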 Values without a mark were called inactive. Active and inactive are the calls of the source. How the source made its calls: active means growth percent below 10; inactive means the rest.

Consider `COc1ccc(-c2cc(-c3ccc(Cl)cc3)c(C#N)c(=O)n2Cc2ccc(C(=O)O)cc2)cc1`, for which the growth in the test with DU-145 prostate is 112%; in the test with K-562 leukemia, 54.3%; in the test on MALME-3M melanoma, 52.9%; in the test with MDA-MB-231 breast it was 95.6%; in the test on RXF 393 renal, 72.1%; in the test on SF-268 CNS, 67.8%. Also, the growth in the test on SF-295 CNS was 68.3%; in the test with SF-539 CNS, 69.1%; with UACC-257 melanoma, 83.8%.

`Brc1ccccc1/C=N/Nc1nc(N/N=C/c2ccccc2Br)nc(N2CCOCC2)n1`: the growth with DU-145 prostate was 98.3%; in the test with K-562 leukemia, 94.1%; in the test on MALME-3M melanoma, 143%; in the test with MDA-MB-231 breast, 103%; in the test with RXF 393 renal, 69.6%; with SF-268 CNS, 102%. The growth with SF-295 CNS is 85.5%; in the test on SF-539 CNS, 105%; in the test with UACC-257 melanoma it was 104%.

On to `Cc1ccc(NC(=O)c2ccc(CN3CCN(C)CC3)cc2)cc1Oc1ccc(-c2[nH]nc3ncnc(N)c23)cc1`, for which the growth in the test on DU-145 prostate was 106%; in the test with K-562 leukemia, 9% (active); in the test with MALME-3M melanoma, 68.8%; with MDA-MB-231 breast, 95.9%; with RXF 393 renal, 78.3%; with SF-268 CNS it was 89%. Further, the growth was 103% with SF-295 CNS, 85.9% with SF-539 CNS and 98.5% in the test on UACC-257 melanoma.

Regarding `NC(=O)c1c(NC(=O)c2ccc(F)cc2F)sc2c1CCC(=O)C2`, the growth in the test on DU-145 prostate was 101%; with K-562 leukemia it was 15.8%; in the test on MALME-3M melanoma it was 63.8%; with MDA-MB-231 breast, 39.2%; in the test with RXF 393 renal, 85.1%; with SF-268 CNS it was 34.7%. Further, the values for the growth with SF-295 CNS, in the test on SF-539 CNS and with UACC-257 melanoma were 99.7%, 16.3% and 81.8%, respectively.

In the case of `COc1cc(-c2nc(SCCC(C)C)nc(NNC(=O)c3ccncc3)c2C#N)cc(OC)c1OC`, the growth is 79.1% in the test on DU-145 prostate; 74.6% in the test with K-562 leukemia; 105% in the test on MALME-3M melanoma; 27.9% in the test on MDA-MB-231 breast; -16.7% (active) in the test with RXF 393 renal; 56% with SF-268 CNS. The growth in the test on SF-295 CNS is 65.7%; with SF-539 CNS, 71.6%; in the test with UACC-257 melanoma it was 94.2%.

Take `N=c1c2cc(-c3ccccc3)oc2ncn1/N=C/c1ccc(Br)cc1`: the growth in the test on DU-145 prostate was 50.9%; in the test with K-562 leukemia, 80%; in the test with MALME-3M melanoma it was 16.3%; with MDA-MB-231 breast, 93.4%; in the test on RXF 393 renal, 86.6%; in the test with SF-268 CNS, 68.9%. The growth with SF-295 CNS is 84.2%; in the test with SF-539 CNS, 74.2%; in the test with UACC-257 melanoma it was 89.8%.

Turning to `Cc1ccc(-c2nn(-c3ccccc3)cc2/C=C/C(=O)c2ccc(NC(=O)CCCCCCC(=O)NO)cc2)cc1`, the growth in the test on DU-145 prostate is 79.1%; in the test with K-562 leukemia, 43.2%; in the test with MALME-3M melanoma it was 122%; in the test with MDA-MB-231 breast, 78.6%; with RXF 393 renal it was -2.12% (active); with SF-268 CNS, 81.8%. Also, the growth with SF-295 CNS was 88%; with SF-539 CNS, 82.5%; in the test on UACC-257 melanoma, 82.3%.

Turning to `C=C1CC[C@@H]2[C@](C)(CO)[C@H](O)CC[C@@]2(C)[C@@H]1C/C(O)=C1\CCOC1=O`, the growth in the test on DU-145 prostate is 102%; with K-562 leukemia it was 73.1%; in the test on MALME-3M melanoma it was 105%; with MDA-MB-231 breast, 110%; in the test with RXF 393 renal, 123%; in the test on SF-268 CNS, 98.8%. Also, the growth was 103% with SF-295 CNS, 108% with SF-539 CNS and 93.1% in the test on UACC-257 melanoma.

Consider `Nc1ccccc1NC(=O)c1ccc(NC(=O)C/C=C/c2cccnc2)cn1`, for which the growth was 6.29% (active) with DU-145 prostate; 15.7% with K-562 leukemia; 15.6% with MALME-3M melanoma; 41.6% in the test with MDA-MB-231 breast; -35.5% (active) in the test with RXF 393 renal; 28.3% in the test on SF-268 CNS. Moreover, the growth with SF-295 CNS was 21.8%; in the test with SF-539 CNS it was 9.41% (active); in the test with UACC-257 melanoma, 14.5%.

For the compound `NC(=O)c1c(NC(=O)c2ccccc2C(F)(F)F)sc2c1CCC(=O)C2`, the growth is 81.2% in the test with DU-145 prostate; 11.7% in the test with K-562 leukemia; 15% in the test on MALME-3M melanoma; 16.2% in the test on MDA-MB-231 breast; 41.7% in the test with RXF 393 renal; 24.6% in the test on SF-268 CNS. The values for the growth in the test on SF-295 CNS, with SF-539 CNS and with UACC-257 melanoma were 73%, 5.83% (active) and 10.6%, respectively.

On to `Cc1cc(C)n(C(=O)c2sc(=S)n(-c3ccccc3)c2N=Nc2c(N)n[nH]c2N)n1`, for which the growth with DU-145 prostate was 110%; in the test with K-562 leukemia, 105%; with MALME-3M melanoma, 73.9%; with MDA-MB-231 breast it was 89.2%; in the test with RXF 393 renal it was 116%; with SF-268 CNS, 104%. Also, the growth with SF-295 CNS was 104%; with SF-539 CNS, 99.1%; with UACC-257 melanoma, 106%.

In the case of `CCN(CC)c1cn(-c2ccc(S(N)(=O)=O)cc2)nn1`, the growth is 105% in the test with DU-145 prostate; 91.6% with K-562 leukemia; 103% in the test on MALME-3M melanoma; 102% in the test with MDA-MB-231 breast; 114% in the test on RXF 393 renal; 101% in the test on SF-268 CNS. In addition, the figures for the growth in the test with SF-295 CNS, in the test on SF-539 CNS and in the test with UACC-257 melanoma were 101%, 99.6% and 99.7%, respectively.

Take `COc1cc(Nc2c(C#N)cnn3cc(-c4cnn(CC(C)(C)O)c4)cc23)ccc1Cl`: the growth in the test with DU-145 prostate is 47.6%; in the test with K-562 leukemia, 12.9%; with MALME-3M melanoma it was 67.5%; in the test with MDA-MB-231 breast, 65.4%; in the test on RXF 393 renal, -20.3% (active); in the test on SF-268 CNS, 56.5%. The growth in the test with SF-295 CNS was 63%; in the test on SF-539 CNS, 8.69% (active); in the test with UACC-257 melanoma, 81.7%.

Consider `COc1cc(-c2nc(-c3ccccc3)[nH]c2-c2ccnc(NCCCNS(=O)(=O)c3cccc(F)c3)n2)ccc1Cl`, for which the growth is 54.3% in the test with DU-145 prostate; 23.4% with K-562 leukemia; 64.3% in the test with MALME-3M melanoma; 64.8% with MDA-MB-231 breast; 36.1% in the test on RXF 393 renal; 59.4% with SF-268 CNS. Besides, the growth is 25% with SF-295 CNS, 69.5% in the test with SF-539 CNS and 58.7% with UACC-257 melanoma.

For the origin of these results see PubChem BioAssay (NCI).
